Assay results taken from PMC12136788.
Residue numbers refer to the chain shown, from its start. Whole data set: some 24,000 sequences, median “enrichment r” near 0.99, cut for the highest 2% near 3.7. The sample holds the highest values, similar sequences and a random draw of the others, so the mix is not that of the screen.

B1: chr14:79828021:79828022:+_ENSMUSG00000043881_ENSMUST00000061222|mus_mus|motif|central (ssRNA)
RNA: GGGAGUUCUACAGUCCGACGAUCAGGAUCAUAGCAGAGCAUGCGCUUACUGUUGACAGCGUAAAGAUAAUUCUGAACCACGGUUAGUUCAAAUGAAUAAAAGGAAUGUGGUACAGGAGCCACCAAUGCCCAUUGGUUCCUCUGCAACAGAGGAUUGAGCAUCA
B2: chr20:5919097:5919098:-_ENSG00000089195_ENST00000203001|hu_hu|FALSE|FALSE (ssRNA)
RNA: GGGAGUUCUACAGUCCGACGAUCGUUCUUAUUCUUGGGAUAUGAAAAAACAAGUAGUAAUGGCAUUUAAAGUUUAAUUACUAACUGUAUAAUGCCUGAGAACAAAAUUCAGAGCAAUUCUCAAAAGGGUUAAGAGUCAGACUCCAACAGAGGAUUGAGCAUCA
B3: chr3:49547525:49547526:-_ENSMUSG00000037892_ENSMUST00000035931|mus_hu|motif|central (ssRNA)
RNA: GGGAGUUCUACAGUCCGACGAUCGUUCUUAUACUAAAAAUAAAAGCAAAAAUAUGAGAUCAUGCACUGGAGACAAAAGCGGAAAAUGAAUAGUUAUAACAAAGAAAGACAAUAUUCCAAAAGAUUAAAAUGUUCAAGUAUUGUCAACAGAGGAUUGAGCAUCA
B4: chr11:87794696:87794697:-_ENSMUSG00000020483_ENSMUST00000020775|mus_hu|motif|central (ssRNA)
RNA: GGGAGUUCUACAGUCCGACGAUCGCCUUUUAUUUUGUAUAGGGAAAGAAAGAGAAAAGGGAGAGGUGGGAGAGAUUUCCGGGUGCAAUACAACCAAAAAAUAUUUUUAAAGUCUUGAAAAAUAAACAUAAAGCAGCCUUCUUCCAACAGAGGAUUGAGCAUCA
B5: chr3:49547525:49547526:-_ENSMUSG00000037892_ENSMUST00000035931|mus_hu|FALSE|FALSE (ssRNA)
RNA: B3 RNA with G80U, G81A
B6: chr4:21667751:21667752:+_ENSMUSG00000028252_ENSMUST00000108240|mus_mus|motif|central (ssRNA)
RNA: GGGAGUUCUACAGUCCGACGAUCUUCUAGUAUAUGAUUCAUCCUGUAAGGAAAUUCCUUUGGAAAAGCAUAUGAAAAUCGGGUUUUUAAUACAGAAGUAGUAGCAGCAAUCAAUCUUGUAUUUGAGACAACACCAAAUUCCUCCAACAGAGGAUUGAGCAUCA
B7: chr1:163112212:163112213:-_ENSG00000143248_ENST00000313961|hu_hu|hu_hu_hu_mus_False|1_18 (ssRNA)
RNA: GGGAGUUCUACAGUCCGACGAUCUUUUAUUAUCAGUAAGAGUGAGUUACAUACUAGGCAAAGUAUUGGAUACAAUAAUCAGGAAACAAACACUAUUGGUCCAGAAUUUAAAACUUUUGGGAUAAAUUGCUGGCACAGGAUUUACAACAGAGGAUUGAGCAUCA
B8: chr1:154935262:154935263:-_ENSG00000160691_ENST00000448116|hu_hu|motif|central (ssRNA)
RNA: GGGAGUUCUACAGUCCGACGAUCAUUUUGUGCUCAAGAAUAAGCAAUGGAAAAGAAAAUAGGAAAGUAAGUCUACAGCCCGGAAAUAUAUGCAUAUAAAACUUUAAAAGAAUGCAGUUCCAACUCUACAGAUGGUAUGUGGGGCAACAGAGGAUUGAGCAUCA
B9: chr1:154935262:154935263:-_ENSG00000160691_ENST00000448116|hu_hu|FALSE|FALSE (ssRNA)
RNA: B8 RNA with G81U, G82A
B10: chr9:90322654:90322655:+_ENSG00000196730_ENST00000408954|hu_hu|FALSE|FALSE (ssRNA)
RNA: GGGAGUUCUACAGUCCGACGAUCAAAGAAAAGCGUAUAAGAAAUACACAUUUUGGAUAAAUAUGCACUUUUCUUUUUUAAAGGACAAUCAAUAUAGUAGUUAAAAAAAAUGUCAUUGAAAAGUUAGGAAUUCCAGCAAAAUUACAACAGAGGAUUGAGCAUCA
B11: chr3:49547525:49547526:-_ENSMUSG00000037892_ENSMUST00000035931|mus_mus|motif|central (ssRNA)
RNA: GGGAGUUCUACAGUCCGACGAUCGUUCAUAUGCUAAAAAUACAAGCAAAACUGUGAUAGCAUGCACAAGAGACAAAAGCGGAAGGUGAAUAAUUAUAGCCAAAAAAAGAGAGACAAUGCAGUCGAUACAAAUGUUCAAGUAUGCAACAGAGGAUUGAGCAUCA

These binders were tested against T1, UNK ZnF1-3 (human, UniProt Q9C0B0 31-174) (assay: nsRBNS (natural sequence RNA bind-n-seq); RBNS binding buffer (assumed for nsRBNS): 25 mM Tris pH 7.5, 150 mM KCl, 3 mM MgCl2, 0.01% Triton X-100, 500 ug/ml BSA, 20 U/ml SUPERase-In, 4 C; UNK is unkempt and MSI1 is Musashi-1; names of the RNAs are library labels; protein concentration not given here; high values mean tight binding).
T1 sequence: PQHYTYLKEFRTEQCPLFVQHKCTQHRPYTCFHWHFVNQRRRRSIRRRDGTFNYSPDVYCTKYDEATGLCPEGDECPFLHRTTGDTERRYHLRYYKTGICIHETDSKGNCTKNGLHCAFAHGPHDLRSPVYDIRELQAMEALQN

Binder | binding signal [enrichment R]
B1 | 1.02
B2 | 0.585
B3 | 3.95
B4 | 3.42
B5 | 4.56
B6 | 0.985
B7 | 1.27
B8 | 3.69
B9 | 3.55
B10 | 8.3
B11 | 1.91
